Screening data (PubChem BioAssay)
Shown are actives, neighbours in structure and some others; about 1.2% of the full set was active somewhere.
Glyco luc inh = blocks N-linked glycosylation in D54 reporter cells. D54 ERlucT glycosylation luciferase reporter, 24 h; percent of 100 nM tunicamycin response. reporter increase, % at 12.5 µM. 360,000 compounds, 0.23% hits. AID 588692;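 active = mean luciferase reporter signal, scaled so untreated is 0 and the glycosylation-blocking control 100, at or above a set limit in every replicate; inconclusive = mean reaches the limit but not every replicate does; inactive = mean below the limit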;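 also: luciferase carries N-glycosylation sites so blocking glycosylation raises the light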
NSD2 HMT inh = NSD2 (human) methyltransferase inhibition | O96028 | NSD2 peptide methylation, AlphaScreen, 120 min | inhibition, % at 12.5 µM | 310,000 compounds, 0.54% hits | AID 743445; in the data active = inhibition above about 50%
RAD54 inh = RAD54 (human) branch migration inhibition; Q92698; RAD54 Holliday junction branch migration, FAM/BHQ fluorescence; inhibition, % at 10.4 µM; 360,000 compounds, 0.14% hits; AID 602329;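 active = mean normalized replicate activity at least 40 and at least half of replicates scoring 40 or more; inconclusive = only one of the two criteria met; inactive = mean below 40 and under half of replicates reaching 40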;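 also: inhibitors cause a drop in the FAM fluorescence signal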
Casp6 inh = inhibitors of human caspase-6; P55212; purified caspase-6, Z-VEID-R110 cleavage fluorescence; AID 686996; 350,000 compounds, 0.53% hits; inhibition, % at 12.5 µM;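 active = mean inhibition across replicates at least about 35%, with every replicate also reaching that limit, limit read from the data; inconclusive = only one of the two criteria met; inactive = neither criterion met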
RAD52 anneal inh = blocks human RAD52 DNA annealing; inhibition, % at 18.7 µM; AID 651710; 360,000 compounds, 0.46% hits; recombinant RAD52 DNA annealing, FRET fluorescence;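 active = every replicate showing at least 50% inhibition; inconclusive = mean inhibition at least 50% but not in every replicate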
Hits are given with their value; n = inactive; u = inconclusive; x = no result shown; ! = a repeat was not active.

SMILES	Glyco luc inh	NSD2 HMT inh	RAD54 inh	Casp6 inh	RAD52 anneal inh
C=CC[C@H]1CC(Cc2ccccc2)=C[C@H](CC=C)N1	n	n	n	n	n
C=CCOc1ccccc1C(=O)/C=C1/C(=O)Nc2ccccc21	31.6	n	n	n	n
COc1ccc2c3c([nH]c2c1)[C@@H](CO)N(C(=O)Cc1ccccc1)CC31CN(C(=O)Nc2ccccc2F)C1	x	x	x	n	n
C[C@@H]1CCCCO[C@H](CN(C)Cc2ccc(C(=O)O)cc2)[C@H](C)CN([C@@H](C)CO)C(=O)c2cc(NC(=O)c3ccncc3)ccc2O1	x	x	n	n	101
COC(=O)c1ccccc1NC1OC(=O)c2ccccc21 (stereo not given)	n	n	n	n	n
C[C@H]1CN([C@@H](C)CO)C(=O)Cc2cc(NC(=O)CCCN(C)C)ccc2O[C@@H]1CN(C)Cc1ccc(Oc2ccccc2)cc1	x	x	n	n	52
CCC1=NN(C(=O)c2ccc(Cl)cc2)C(O)(c2ccc(C)cc2)C1 (stereo not given)	n	n	n	48	n
COc1ccc(-n2c(C)c(C(C)=O)c(C(C)=O)c2C)cc1	n	n	n	38.7	n
O=C(C[C@@H]1CC[C@H]2[C@@H](COC[C@H](O)CN2S(=O)(=O)c2ccccc2)O1)NCC1CCCCC1	x	x	n	n	53.1
CCOc1ccc(NC(=O)CN(C)C(=O)c2cc(-c3ccncc3)nc3ccccc23)cc1OCC	n	n	n	n	n
CS(=O)(=O)N1C[C@@H](O)COC[C@H]2O[C@@H](CC(=O)NCc3ccc(-c4ccccc4)cc3)CC[C@@H]21	x	x	n	n	59
CNC[C@H]1Oc2ccc(NS(C)(=O)=O)cc2CC(=O)N([C@@H](C)CO)C[C@H]1C	x	x	n	n	n
Cc1ccc(S(=O)(=O)Nc2ccc3c(c2)C(=O)N([C@H](C)CO)C[C@@H](C)[C@H](CN(C)C)OCCCC[C@@H](C)O3)cc1	x	x	n	n	n
COc1ccc(-c2csc(N(CCCN(C)C)C(=O)c3cc(OC)c(OC)c(OC)c3)n2)cc1	n	n	n	n	n
C[C@@H]1CN([C@@H](C)CO)C(=O)c2cc(NC(=O)Nc3ccc(C(F)(F)F)cc3)ccc2O[C@@H](C)CCCCO[C@H]1CN(C)S(=O)(=O)c1ccc(F)cc1	x	x	n	n	n
Cc1ccc(C(=O)c2ccc([N+](=O)[O-])cc2)cc1	n	n	n	x	x
O=C1CC(=O)NC(SCC(=O)Nc2ccccc2[N+](=O)[O-])=N1	n	x	n	41	n
O=C(Nc1ccc2oc(-c3cccnc3)nc2c1)c1ccc(Br)o1	n	n	n	x	x
O=S(=O)(c1ccc(F)cc1)c1snnc1-c1ccccc1	n	n	x	43.1	n
CCCCC[C@H](O)/C=C/[C@@H]1[C@@H](C/C=C\CCCC(=O)OC)[C@@H](O)C[C@H]1O	n	x	n	x	x
CC(=O)c1c(C)[nH]c(C(=O)Nc2cc(C)ccc2C)c1C	n	x	n	n	n
Cc1ccc(S(=O)(=O)/N=C2\C=C(NS(=O)(=O)c3ccccc3)C(=O)c3ccccc32)c(C)c1	n	n	n	n	n
COc1cccc(NC(=O)Cn2c(=O)n(C)c(=O)c3sc4c(c32)COC(C)(C)C4)c1	n	n	n	44	n
CO[C@H]1CN(C)C(=O)c2ccc(NC(=O)C3CC3)cc2OC[C@@H](C)N(C(=O)Cc2ccccn2)C[C@H]1C	x	x	n	n	n
CC1CN(Cc2c(O)ccc3c(=O)c(-c4ccccc4)coc23)CC(C)O1 (stereo not given)	n	n	n	n	n
SMILES	Glyco luc inh	NSD2 HMT inh	RAD54 inh	Casp6 inh	RAD52 anneal inh
COc1cc(OC)c(-c2nn3c(C4CCCCC4)nnc3s2)cc1OC	n	n	n	43	n
CO[C@H]1CN(C)C(=O)c2ccc(NS(=O)(=O)CC(F)(F)F)cc2OC[C@H](C)NC[C@@H]1C	x	x	x	n	n
CC(=O)c1ccccc1NS(=O)(=O)c1cccc2nsnc12	n	n	n	56.0	n
COc1ccccc1S(=O)(=O)N[C@H]1CC[C@H](CC(=O)NCc2cccc(F)c2)O[C@@H]1CO	x	x	n	n	n
COc1cc(-c2nc(-c3ccccc3)c(-c3cccs3)[nH]2)cc(OC)c1OC	56.6	n	n	x	x
CCc1cccc(NC(=O)c2cc(S(=O)(=O)N(C)C)ccc2N2CCCC2)c1	39	n	n	n	n
O=C(c1cccc(S(=O)(=O)N2CCCCCC2)c1)N1CCN(c2ccccc2F)CC1	n	n	n	48	n
O=C(NC[C@H]1CC[C@@H]2[C@@H](CN2S(=O)(=O)c2ccccc2)O1)NC1CCCCC1	x	x	x	n	n
COc1ccc(CN(C)C[C@H]2Oc3ccc(NC(=O)Nc4ccc5c(c4)OCO5)cc3C(=O)N([C@@H](C)CO)C[C@@H]2C)cc1	x	x	n	n	n
COc1cc(/C=N/NC(=O)c2ccc(-c3ccccc3)cc2)cc(OC)c1OC	33	n	x	x	x
CN=c1sc(C(=O)Nc2cccc(Cl)c2)cc(=O)n1C	31	n	n	x	x
Cc1c(Cl)cccc1Nc1nc(N)nc(CN2CCc3ccccc3C2)n1	44.5	n	n	x	x
Cc1ccccc1S(=O)(=O)Cc1ccc(C(=O)NCCc2ccccc2)o1	n	n	x	n	n
O=C1C(Cl)=C(NCCCO)C(=O)c2ccccc21	n	n	n	x	x
Cc1ccc(OCC(O)CNC2CCCC2)c(C)c1 (stereo not given)	n	n	n	n	n
C[c-]1[c-](C)[c-](C)[c-](C)[c-]1C.[Fe].c1cc2nccc(N3CCCC3)[c-]2c1 (stereo not given)	n	x	n	38.0!	n
COc1ccc(CN(C)C[C@@H]2Oc3ccc(NC(=O)NC4CCCCC4)cc3C(=O)N([C@@H](C)CO)C[C@H]2C)cc1	x	x	63	n	n
COc1ccc2c3c([nH]c2c1)[C@@H](CO)NCC31CCN(Cc2ccc(F)cc2)CC1	x	x	x	x	72
Cc1ccc(N2C(=O)c3ccccc3[C@](C)(C(=O)O)[C@@H]2c2ccc(CO)cc2)nc1	x	x	n	n	n
Cc1cc(NC(=O)C23CC4CC(C2)CC(n2cnc([N+](=O)[O-])n2)(C4)C3)no1	n	n	n	47	n
COCCCNc1cc(C)nc2ccccc12	n	n	n	n	n
